# According to the supplement of paper PMC8728848:
# Only a selection was taken, and the strongest signals are over-represented in it overall.
# Legend:
# Experiment in all cases: glycan array binding signal (z-score within array); higher = stronger binding
# Conditions in all cases: glycan notation: IUPAC condensed, linker removed
# [1] = biological target: Fuc(a1-2)Gal(b1-3)GlcNAc(b1-3)Gal(b1-4)Glc
# In short: (§1)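 Glycan array binding is given as a within-array Z-score, which can be read as non-binding when negative. The arrays, 3228 of them, came from the Consortium for Functional Glycomics database and were retained only where the protein sequence was available. Z-scores were averaged across arrays of the same protein sequence at different concentrations or buffers and across linkers.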
# [2] = biological target: Fuc(a1-2)Gal(b1-4)GlcNAc(b1-3)Gal(b1-4)GlcNAc(b1-3)Gal(b1-4)GlcNAc
# In short: as §1
# [3] = biological target: Fuc(a1-2)Gal(b1-4)GlcNAc6S
# In short: as §1
# [4] = biological target: Fuc(a1-2)Gal(b1-4)[Fuc(a1-3)]GlcNAc
# In short: as §1
# [5] = biological target: Fuc(a1-2)Gal(b1-4)[Fuc(a1-3)]GlcNAc(b1-3)Gal(b1-4)[Fuc(a1-3)]GlcNAc(b1-3)Gal(b1-4)[Fuc(a1-3)]GlcNAc
# In short: as §1
# [6] = biological target: Fuc(a1-2)Gal6S(b1-4)Glc6S
# In short: as §1
# [7] = biological target: Fuc(a1-2)[GalNAc(a1-3)]Gal(b1-4)Glc
# In short: as §1
# [8] = biological target: Fuc(a1-3)[Gal(b1-4)]GlcNAc6S
# In short: as §1
# [9] = biological target: Fuc(a1-3)[Gal3S(b1-4)]GlcNAc6S
# In short: as §1
# Gal(a1-6)Glc = biological target: Gal(a1-6)Glc
# In short: as §1
# [10] = biological target: Gal(b1-4)GlcNAc(b1-3)Gal(b1-4)GlcNAc(b1-3)Gal(b1-4)GlcNAc
# In short: as §1
# Gal3S(b1-3)GalNAc = biological target: Gal3S(b1-3)GalNAc
# In short: as §1
# Gal3S6S(b1-4)GlcNAc6S = biological target: Gal3S6S(b1-4)GlcNAc6S
# In short: as §1
# Gal4S6S(b1-4)GlcNAc = biological target: Gal4S6S(b1-4)GlcNAc
# In short: as §1
# GalNAc(a1-3)GalNAc = biological target: GalNAc(a1-3)GalNAc
# In short: as §1
# GlcA(b1-3)GlcNAc = biological target: GlcA(b1-3)GlcNAc
# In short: as §1
# Kdn(a2-3)Gal(b1-3)GlcNAc = biological target: Kdn(a2-3)Gal(b1-3)GlcNAc
# In short: as §1
# [11] = biological target: Man(a1-2)Man(a1-2)Man(a1-3)Man
# In short: as §1
# [12] = biological target: Neu5Ac(a2-3)Gal(b1-3)[Fuc(a1-4)]GlcNAc
# In short: as §1
# Neu5Ac(a2-3)Gal(b1-4)Glc = biological target: Neu5Ac(a2-3)Gal(b1-4)Glc
# In short: as §1
# [13] = biological target: Neu5Ac(a2-3)Gal(b1-4)GlcNAc(b1-2)Man(a1-3)[Neu5Ac(a2-6)Gal(b1-4)GlcNAc(b1-2)Man(a1-6)]Man(b1-4)GlcNAc(b1-4)GlcNAc
# In short: as §1
# [14] = biological target: Neu5Ac(a2-3)Gal(b1-4)GlcNAc(b1-3)Gal(b1-3)GlcNAc
# In short: as §1
# [15] = biological target: Neu5Ac(a2-3)Gal(b1-4)[Fuc(a1-3)]GlcNAc(b1-3)Gal(b1-4)[Fuc(a1-3)]GlcNAc(b1-3)Gal(b1-4)[Fuc(a1-3)]GlcNAc
# In short: as §1
# [16] = biological target: Neu5Ac(a2-6)Gal(b1-4)GlcNAc6S
# In short: as §1
# Neu5Ac(b2-6)GalNAc = biological target: Neu5Ac(b2-6)GalNAc
# In short: as §1
# [17] = biological target: Neu5Gc(a2-3)Gal(b1-3)[Fuc(a1-4)]GlcNAc
# In short: as §1
# Neu5Gc(a2-3)Gal(b1-4)Glc = biological target: Neu5Gc(a2-3)Gal(b1-4)Glc
# In short: as §1
binder,measurement,setting,value
"CLC (Homo sapiens), Q9UBD9 (protein) MDLRAGDSWGMLACLCTVLWHLPAVPALNRTGDPGPGPSIQKTYDLTRYLEHQLRSLAGTYLNYLGPPFNEPDFNPPRLGAETLPRATVDLEVWRSLNDKLRLTQNYEAYSHLLCYLRGLNRQAATAELRRSLAHFCTSLQGLLGSIAGVMAALGYPLPQPLPGTEPTWTPGPAHSDFLQKMDDFWLLKELQTWLWRSAKDFNRLKKKMQPPAAAVTLHLGAHGF",glycan array binding signal (z-score),[1],-0.218
same,glycan array binding signal (z-score),[2],-0.886
same,glycan array binding signal (z-score),[3],-0.106
same,glycan array binding signal (z-score),[4],-0.557
same,glycan array binding signal (z-score),[5],0.011
same,glycan array binding signal (z-score),[6],2.23
same,glycan array binding signal (z-score),[7],1.52
same,glycan array binding signal (z-score),[8],-0.923
same,glycan array binding signal (z-score),[9],2.72
same,glycan array binding signal (z-score),Gal(a1-6)Glc,-0.312
same,glycan array binding signal (z-score),[10],-0.565
same,glycan array binding signal (z-score),Gal3S(b1-3)GalNAc,-0.144
same,glycan array binding signal (z-score),Gal3S6S(b1-4)GlcNAc6S,11.1
same,glycan array binding signal (z-score),Gal4S6S(b1-4)GlcNAc,2.49
same,glycan array binding signal (z-score),GalNAc(a1-3)GalNAc,0.257
same,glycan array binding signal (z-score),GlcA(b1-3)GlcNAc,0.215
same,glycan array binding signal (z-score),Kdn(a2-3)Gal(b1-3)GlcNAc,-0.192
same,glycan array binding signal (z-score),[11],0.263
same,glycan array binding signal (z-score),[12],-0.63
same,glycan array binding signal (z-score),Neu5Ac(a2-3)Gal(b1-4)Glc,0.101
same,glycan array binding signal (z-score),[13],0.098
same,glycan array binding signal (z-score),[14],0.852
same,glycan array binding signal (z-score),[15],-0.485
same,glycan array binding signal (z-score),[16],-0.346
same,glycan array binding signal (z-score),Neu5Ac(b2-6)GalNAc,-0.297
same,glycan array binding signal (z-score),[17],-0.279
same,glycan array binding signal (z-score),Neu5Gc(a2-3)Gal(b1-4)Glc,2.45
